Reference: PubChem BioAssay AID457 (Sanford-Burnham Center for Chemical Genomics, 2006)
The whole screen tested about 10,000 compounds, of which about 20 (0.2%) were called active. How the calls were made is not given here. Not all results are given here.

assay: boosters of cytokine-driven VCAM-1 levels – imaging, high-content imaging, pooled HUVEC, TNFa stimulus (AID 457); details: TNFa-induced VCAM-1 immunofluorescence imaging;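 compounds tested at 5 µM in the well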;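 on augmentation: cells exposed to compound for 24 hours before fixing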

augmentation, inactive:
CC(C)Oc1cc2oc(=O)c3c(c2cc1Cl)CCC3
O=C(CSc1nc2ccccc2s1)N1CCN(C(=O)c2ccco2)CC1
CCOc1ccccc1N1CCN(S(=O)(=O)c2cccc3nsnc23)CC1
Cn1c(=O)c2c(nc(NCc3ccccc3)n2CCCc2ccccc2)n(C)c1=O
CCOC(=O)c1[nH]c(CSc2nnc(-c3ccc(OC)cc3)o2)c(C(=O)OCC)c1C
O=C(Nc1cnn(C23CC4CC(CC(C4)C2)C3)c1)c1cnn2c(C(F)(F)F)cc(-c3ccco3)nc12
Cc1noc(C)c1CSc1ccccc1C(=O)N1CCN(c2ccccc2)CC1
CCn1cc(C2=NCC(C)O2)c2ccccc21 (centres undefined)
CCC(=O)N1CCc2cc(Br)cc(S(=O)(=O)C3(C(=O)OC)CC3)c21
COc1ccc(Cl)cc1NC(=O)CCN1CCN(c2ccccc2C)CC1
COC(=O)c1ccc2ncccc2c1
Cc1cccc(C2CC(c3ccccc3)Nc3nc(N)nn32)c1 (centres undefined)
O=C(NCCCN1CCCC1=O)c1cncc(Br)c1
Cc1ccccc1-c1noc(N)c1C#N
COc1ccccc1-c1nnc(SCC(=O)NC2CCCCC2)o1
O=C(CSc1nnnn1-c1ccccc1Cl)Nc1ccc2c(c1)OCCO2
O=C(CCNC(=O)c1ccc(Br)o1)NC1CCCC1
N#Cc1cnn(Cc2ccc(Cl)cc2)c1N
COc1ccc(N2CCN(C(=O)CSc3ccccc3)CC2)cc1
Cc1csc(NC(=O)c2cccc(S(=O)(=O)N3CCCCC3)c2)n1
COCc1[nH]nc2c1C(c1cc(OC)c(O)c(OC)c1)C(C#N)=C(N)O2 (centres undefined)
Cc1cc(NC(=O)CCC(=O)N(c2cccnc2)C(C(=O)NC2CCCC2)c2ccccc2F)no1 (centres undefined)
CN(C)c1ccc(CNn2cnnc2)cc1
O=C(NC1CC2CCC1C2)c1ccc(CN2CCOCC2)cc1 (centres undefined)
CCOc1ccc2nc(NC(=O)CSc3nc4ccccc4c(=O)n3Cc3ccco3)sc2c1
c1ccc(-n2ncc3c(N4CCCCC4)ncnc32)cc1
CCOc1ccccc1C(=O)NCC(=O)OCC(=O)N1C(C)CCCC1C (centres undefined)
Cc1nc2oc3c(NCc4ccccn4)ncnc3c2c2c1COC(C)(C)C2
O=C(c1ccc(NS(=O)(=O)c2cccs2)cc1)N1CCCCC1
COCCNC(=O)c1ccc2c(c1)nc(C)n2-c1cccc(F)c1
O=C(c1ccc(Cl)cc1)N(Cc1cccs1)C1CCS(=O)(=O)C1 (centres undefined)
CN(C(=O)c1c(Cl)nc2sccn12)C1CCCCC1
O=C(COC(=O)C1=COCCO1)Nc1ccccc1Oc1ccccc1
O=C(CN1C(=O)CSC1=O)Nc1ccc(N2CCOCC2)cc1
CCN(CC)CCN1C(=O)C(=O)/C(=C(/O)c2c(C)[nH]c(C(=O)OC)c2C)C1c1ccco1 (centres undefined)
CCNC(=O)N(C)c1nncnc1C(=O)NC
Cc1noc(C)c1S(=O)(=O)N1CCC(C(=O)N2CCN(Cc3ccc4c(c3)OCO4)CC2)CC1
O=C(CSc1nnc(-c2ccncc2)n1-c1ccc(F)cc1)NC(=O)NCc1ccco1
COc1ccc(S(=O)(=O)NC(CC(=O)NCc2ccco2)c2ccco2)cc1 (centres undefined)
COc1ccc2nc(NC(=O)C3CCCN(S(=O)(=O)c4cccc5nsnc45)C3)sc2c1 (centres undefined)
COC(=O)C(CCCCNC(=O)OCc1ccccc1)NC(=O)CN (centres undefined)
CCCCC(CC)Cn1c2nc3ccccc3nc2c2c(=N)oc(C)nc21 (centres undefined)
O=C(CCCN1C(=O)c2ccccc2C1=O)NCc1cccnc1
CCN(CC)S(=O)(=O)c1cccc(-c2nnc(SCC(N)=O)n2CCc2ccccc2)c1
CCc1c(C(=O)Nc2cc(C)ccc2OC)[nH]c(C)c1C(C)=O
COC(=O)c1ccc(-c2nn(C)c(=O)c3ccccc23)cc1
Cc1cc2ncn(S(=O)(=O)c3ccc(S(=O)(=O)N4CCOCC4)cc3)c2cc1C
Cc1ccccc1NC(=O)CN1CCC(NC(=O)Nc2ccccc2)CC1
O=C(Nc1ccc(O)cc1)C1CCCN1S(=O)(=O)c1ccc(F)cc1 (centres undefined)
O=c1c2ccccc2cnn1-c1nc2ccccc2s1
CCc1nnc(NC(=O)CSc2nc3ccccc3s2)s1
Cc1cccc(C(=O)N(C)c2nnc(-c3ccncc3)s2)c1
CCOC(=O)CC1(CC(=O)OCC)NC(=O)c2c(C)sc(C(=O)OCC)c2N1
CCSc1nc(-c2ccc(OC)cc2)ccc1C#N
COC(=O)c1ccccc1NC(=O)c1cc(-c2ccc(OC)c(OC)c2)on1
Cc1cccc(N(CC(=O)Nc2ccc(CC#N)cc2)S(C)(=O)=O)c1
COc1ccc(CN(C(=O)c2oc3ccccc3c2C)C2CCS(=O)(=O)C2)cc1 (centres undefined)
Cn1c(=O)c2ncn(CC(=O)NCCOc3ccc(C(C)(C)C)cc3)c2n(C)c1=O
CSc1nc2ccc(S(=O)(=O)N3CCOCC3)cc2s1
Cn1c(Cc2cccs2)nnc1SCC(=O)N1CCc2ccccc21
O=S(=O)(c1cccc(S(=O)(=O)N2CCC(N3CCCCC3)CC2)c1)N1CCOCC1
Cc1ccccc1CS(=O)(=O)Cc1ccc(C(=O)NCCCN2CCOCC2)o1
COc1cccc(-c2noc(CCC(=O)NC3CCCCC3)n2)c1
CCOC(=O)CSC1=Nc2ccccc2C2=NC(CC(=O)NCc3ccc(OC)cc3)C(=O)N12 (centres undefined)
Cc1cc(NC(=O)C23CCC(C)(c4nc5cc(Cl)c(Cl)cc5nc42)C3(C)C)no1 (centres undefined)
Cc1ccc(/C(O)=C2\C(=O)C(=O)N(CCCN(C)C)C2c2ccccn2)cc1 (centres undefined)
O=C(OCc1ccc2c(c1)OCO2)c1ccc(S(=O)(=O)N2CCCCC2)cc1
CCN(CC)S(=O)(=O)c1ccc(S(=O)(=O)N(Cc2ccccn2)Cc2ccco2)cc1
O=C(COc1ccc(S(=O)(=O)NC2CCCCC2)cc1)NCc1ccccn1
CCCCOc1ccc(N(CC(=O)NC2CCCC2)C(=O)CCC(=O)Nc2ccccn2)cc1
CS(=O)(=O)Nc1ccc(C(=O)NCc2ccco2)cc1
CCN(Cc1nc2cc(OC)c(OC)cc2c(=O)[nH]1)C(=O)c1ccc(S(=O)(=O)N(C)C)cc1
O=C(CP(=O)(c1ccccc1)c1ccccc1)N1CCCCC1
Cc1cnc(C(=O)Nc2ccc(N3CCN(C(=O)OC(C)(C)C)CC3)cc2)cn1 14.8%
COc1cccc(N2CCN(CC(=O)Nc3nnc(-c4ccccc4)s3)CC2)c1
Oc1ccc(N2CCN(C(c3ccncc3)c3nnnn3C3CCCC3)CC2)cc1 (centres undefined)
C1CCC2=NCCCN2CC1
CCOc1ccc(N(CC(=O)Nc2ccc(F)c(F)c2)S(=O)(=O)c2c(C)noc2C)cc1
COc1cc(Cl)c(C)cc1NC(=O)COC(=O)c1cnc(C)cn1
O=C(CC1CCCCC1)NCc1ccccn1
COc1ccccc1CNS(=O)(=O)c1ccc(NC(C)=O)cc1
COc1ccc(S(=O)(=O)NC2CCCCC2)c(C)c1C
Cc1nc2ccc(S(=O)(=O)NCC(=O)N3CCc4ccccc4C3)cc2s1
CCOc1ccccc1Nc1nc2ccccc2[nH]1
Cc1ccc2nc(-c3ccc4c(c3)OCCO4)cc(C(=O)O)c2c1
COc1ccc(C(=O)NCCc2nnc(SCc3nc4ccccc4c(=O)[nH]3)n2C)cc1
Cc1cc(NC(=O)c2cc3ccccc3o2)cc(C)c1OCC(=O)N1CCOCC1
Cc1c(C(=O)OCC(C)C)[nH]c2c1C(=O)CC(c1ccco1)C2 (centres undefined)
CC(NC(=O)c1ccc(F)cc1)C(c1cccs1)N1CCN(C)CC1 (centres undefined)
C=CCN1C(=O)C2(C(C#N)=C(N)Oc3n[nH]c(CCC)c32)c2ccccc21 (centres undefined)
CCOC(=O)c1c(NC(=O)OC)sc(C(=O)N(C)C)c1C
COc1ccc(N(C)C(=O)CCS(=O)(=O)c2cccc3nonc23)cc1
COc1ccc(CCNC(=O)CCN2C(=O)C3CC=CCC3C2=O)cc1OC (centres undefined)
O=C(Nc1ccccc1)c1cnc2n(c1=O)CCS2
C=CCn1cnc2c(NCc3ccccc3)ncnc21
Cc1cc(C)n(S(=O)(=O)c2cc(C(=O)O)c(Cl)cc2Cl)n1
CCOC(=O)C1=C(CN2CCOCC2)NC(=O)NC1c1cc(C)ccc1C (centres undefined)
O=C(O)CC(NC(=O)c1ccccc1NC(=O)c1ccccc1)C(=O)O (centres undefined)
COc1ccc2cc(CN(CCO)C(=O)c3ccc(Br)cc3)c(=O)[nH]c2c1
COc1cc(OC)cc(-c2nnc(SCC(=O)Nc3cc(C)on3)o2)c1
Cc1ccc(C(=O)OCC(=O)Nc2ccc3c(c2)OCO3)o1
Cc1cc2ccccc2c(=O)n1CC(=O)N(C)c1ccc(F)cc1
CC(Oc1ccccc1)C(=O)Nc1ccc(S(=O)(=O)NCC2CCCO2)cc1 (centres undefined)
Cn1c(NC(=O)c2cccc(Cn3cc(Cl)cn3)c2)nc2ccccc21
Cc1cc2c(s1)c1cnn(CC(=O)NCCc3ccccc3)c(=O)c1n2C
COc1ccc2c(c1)CCc1c(C(=O)N3CC4(C)CC3CC(C)(C)C4)noc1-2 (centres undefined)
O=C(Cn1ccc2ccccc2c1=O)NCCC(=O)N1CCN(C(=O)c2ccco2)CC1
CCN(CC)C1CCCCC1NS(=O)(=O)c1ccc(Cl)cc1 (centres undefined)
Cn1c(=O)cc(OCC(=O)N2CCN(c3cccc(C(F)(F)F)c3)CC2)c2ccccc21
